Assay outcomes as filed in PubChem BioAssay.
A selection: hits, their analogues and other compounds. The true share with any hit is near 12%.
HCV inhibitor: qHTS Assay for Inhibitors of Hepatitis C Virus (HCV); hit rate 3.4% among 340,000; Potency, µM (top dose mostly 41.8 µM), inactives show top-dose activity change, negative = inhibition, hits mostly inhibitors; AID 651820, 2012; Huh7.5.1 HCVcc-Cre infection, luciferase reporter, 44 h; note: % is set by controls: 0 for no effect and ±100 for the full control effect
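Luciferase read-out (15 sec integration) after a 15 min room-temperature substrate step quantifies HCVcc-Cre infection. Cells, 1,000 per well, had compound added 4 h post-plating, then virus at ~0.5 moi, and were cultured 44 h.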
SARS PLpro yeast: qHTS of Yeast-based Assay for SARS-CoV PLP; S. cerevisiae expressing SARS-CoV PLpro, growth rescue; Potency, µM (series often up to 32.9 µM), for inactives: top-dose activity, positive = growth rescue, usual class: activators; hit rate 0.19% among 330,000; calls by dose curve; note: 0% is about no effect; nearly all actives have a fitted effect of over 55% in size
NS1 function inh: qHTS Assay for Inhibitors of Influenza NS1 Protein Function. Potency, µM (top dose mostly 46.1 µM), for the others: at the highest dose activity, positive = more growth. hit rate 0.4% among 270,000. AID 2326, 2010; calls by dose curve; note: actives are rising curves; nearly all actives have a fitted effect of over 50% in size
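S. cerevisiae expressing influenza A NS1, grown in glucose, washed, then diluted 1:100 into pH 6.0 -URA galactose medium with 23 nl compound. Growth recovery read as OD600; NS1-free strain serves as control.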
Pf growth 48h: Primary qHTS for delayed death inhibitors of the malarial parasite plastid, 48 hour incubation. P. falciparum luciferase growth in erythrocytes, 48 h. Potency, µM (top dose mostly 28.7 µM), for inactives: at the highest dose activity change, negative = inhibition, hits mostly inhibitors. hit rate 5.9% among 310,000. AID 504832, 2011; note: % is set by controls: 0 for no effect and ±100 for the full control effect
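First compound was added to culture medium, then infected red cells at 0.1% parasitemia and 2% hematocrit (final). After incubation at 37 C under 5% CO2, luciferase detection reagent was dispensed and light output recorded.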
Pf growth 96h: Primary qHTS for delayed death inhibitors of the malarial parasite plastid, 96 hour incubation; P. falciparum luciferase reporter growth, 96 h; Potency, µM (series often up to 28.7 µM), inactives show at the highest dose activity change, negative = inhibition, most hits filed as inhibitors; hit rate 6.9% among 320,000; AID 504834, 2011; note: % is set by controls: 0 for no effect and ±100 for the full control effect
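Plates of compound plus infected erythrocytes (2% hematocrit, 0.05% parasitemia final) incubate 96 hours, 37 C, 5% CO2. Detection reagent added; reduced luminescence from the parasites' luciferase reporter flags inhibition.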
AMA1 RON2 block: qHTS for Inhibitors of AMA1-RON; Towards Development of Antimalarial Drug Lead: Primary Screen | Potency, µM (top dose mostly 58.2 µM), without a hit: at the top dose activity change, negative = inhibition, actives largely listed as inhibitors | hit rate 0.2% among 360,000 | AlphaScreen AMA1-biotinylated RON2 peptide binding | AID 720542, 2013;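 note: 0% = vehicle wells and -100% = peptide control; nearly all actives have a fitted effect of over 45% in size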
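AMA1 (3D7) with his tag at 25 nM final met compounds first, then biotinylated RON2 peptide at 25 nM; detection used donor plus acceptor beads, 10 µg/mL apiece, read by AlphaScreen after 30 min at room temperature.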
* marks the source's active call; other numbers are inactive results; ? = inconclusive; · = no result given; [ ] = dose if it differs, or a comment. Unless noted, calls come from the whole dose curve; as a rule, active = well fitted curve in the direction sought with a large enough effect; inconclusive = small, poorly fitted or top-dose-only effect, or another doubt; inactive = no such curve, though single readings can be large; an effect the other way counts as inactive or inconclusive. Potency is the fitted concentration of half-maximal effect.

SMILES	HCV inhibitor	SARS PLpro yeast	NS1 function inh	Pf growth 48h	Pf growth 96h	AMA1 RON2 block
OC(CNC1Cc2ccccc2C1)COc1ccc(Cl)cc1 (stereo not given)	1%	0%	-2%	?	11%	-2%
CC1CCC/C=C/C2CC(O)CC2C(O)/C=C/C(=O)O1 (stereo not given)	0.71µM*	-16%	0%	·	?	15%
COc1ccc(OC)c(NC(=O)c2cccnc2Sc2ccccc2)c1	21%	26%	-1%	18%	17%	-2%
CCCCNC(=O)c1ccc(CNc2c(N3CCC(C(=O)OCC)CC3)c(=O)c2=O)cc1	?	-7%	-5%	12µM*	?	0%
CCn1cc(C(=O)O)c(=O)c2cc(F)c(N3CCN(C(=S)NC(=O)c4ccc(F)c(F)c4)CC3)cc21	14%	-1%	4%	6.6µM*	1%	94%
Cc1ccccc1NC(=O)NCC1CCN(C(=O)OC(C)(C)C)CC1	11%	0%	2%	-19%	?	-9%
C=CCOC(=O)C1=C(C)NC(SC)=C(C#N)C1c1ccc(OCC)cc1 (stereo not given)	-8%	4%	-52%	8.3µM*	12µM*	-5%
CCNC(=O)c1sc2cc(C)ccc2c1Cl	?	1%	12%	37%	13µM*	-5%
O=[N+]([O-])c1cccc2c([N+](=O)[O-])cccc12	16%	-5%	·	12%	5.9µM*	11%
COc1ccc2c(CCNC(=O)c3ccc([N+](=O)[O-])cc3)c[nH]c2c1	?	3%	1%	0%	15%	10%
COc1ccc(NC(C)C(=O)N/N=C/c2ccccc2OCc2ccc(Br)cc2)cc1 (stereo not given)	?	5%	11%	9.3µM*	67%	-29%
CCOC(=O)[C@H](CCc1ccccc1)N[C@@H](C)C(=O)N1C(C(=O)O)C[C@@H]2CCC[C@@H]21 (stereo not given in full)	1%	0%	·	-9%	15%	-2%
COC(=O)C1=C(c2cccc(OCc3ccccc3)c2)C[C@@H]2CC[C@H]1N2C(=O)NCCc1ccc(F)cc1	?	-3%	·	7.4µM*	?	-2%
O=C1CC(C(=O)N2CCN(Cc3ccccc3)CC2)CN1Cc1ccccc1 (stereo not given)	20%	-6%	·	?	7%	0%
Cc1cccc(NC(=O)[C@H](Cc2c[nH]c3ccccc23)NC(=O)[C@@H]2Cc3ccccc3CN2)c1	4µM*	-9%	14%	8.3µM*	12µM*	43%
COc1cc2c(cc1NC(=S)NC(=O)/C=C/c1ccc(OC)c(OC)c1)oc1ccccc12	-18%	0%	9%	1%	36%	-4%
CC(C)(C)c1ccc(OCC(=O)N/N=C/c2cc(Br)ccc2OC(=O)c2ccco2)cc1	?	-2%	8%	2.1µM*	?	29%
Cc1cc(OCC(=O)OCC(=O)N2CCc3ccccc3C2)ccc1Cl	17%	-1%	·	8%	1%	7%
COC(=O)c1ccc(OCCOc2ccccc2)cc1	2%	-24%	-4%	·	69%	21%
CN1C(=O)C(C)(C)N(C(=O)c2cccc([N+](=O)[O-])c2)c2ccccc21	-5%	4%	-3%	110%	?	0%
COc1ccc2[nH]c3c(c2c1)CCN=C3C	2.8µM*	·	·	9.3µM*	?	-24%
CS(=O)(=O)c1cccc(C(=O)OCC(=O)Nc2ccc3c(c2)OCO3)c1	-6%	2%	·	27%	23%	-5%
COc1ccc(/C=N/N2CCOCC2)cc1Cn1cc([N+](=O)[O-])cn1	8%	-1%	-3%	16%	25%	-4%
COc1ccc(-c2oc(NC(=O)CSc3ncn[nH]3)c(C#N)c2-c2ccc(OC)cc2)cc1	-3%	7%	?	?	?	35%
O=C1c2ccccc2NC(c2ccc3c(c2)OCCO3)N1c1ccc2c(c1)OCCO2 (stereo not given)	-8%	?	-1%	46%	133%	-11%
SMILES	HCV inhibitor	SARS PLpro yeast	NS1 function inh	Pf growth 48h	Pf growth 96h	AMA1 RON2 block
CCCNC(=S)Nc1cc2oc3ccccc3c2cc1OC	?	12%	-1%	?	3.3µM*	58%
CN1CCN(c2ccc(NC(=O)c3ccc(Oc4ccccc4)cc3)cc2)CC1	?	-1%	-11%	?	?	-28%
OC1C2CN3CCN(C2)CC1(Cc1ccccc1)C3 (stereo not given)	7%	8%	9%	23%	?	-5%
Oc1ccc(Cl)cc1N=Cc1sc2ccccc2c1Cl	-29%	-11%	·	?	2.3µM*	12%
CC1=CC(c2ccccc2)NC(=S)N1 (stereo not given)	-2%	25%	17%	-10%	?	3%
OCCC1CN(CC2CCCCC2)CCN1CC1CCCCC1 (stereo not given)	?	2%	11%	-12%	0%	6%
COc1ccc(C(CNC(=O)COc2cccc(C(F)(F)F)c2)N2CCCC2)cc1 (stereo not given)	?	3%	·	10µM*	12µM*	5%
N#Cc1ccccc1S(=O)(=O)N1CCN(CC(O)COc2ccccc2F)CC1 (stereo not given)	4%	2%	-6%	8%	?	-29%
COc1ccc(CN2CC(C(=O)N3CC(C)CC(C)C3)CC2=O)cc1 (stereo not given)	18%	1%	-11%	28%	3.7µM*	-7%
Cc1cc(NC(=O)CCC(=O)N(c2ccccc2)C(C(=O)NC2CCCCC2)c2cccs2)no1 (stereo not given)	2%	-13%	3%	?	8.3µM*	-5%
CCN(C(=O)CSc1nc2ccc([N+](=O)[O-])cc2s1)C1CCS(=O)(=O)C1 (stereo not given)	-7%	1%	·	?	12µM*	-1%
CCC(C)(C)c1ccc(Oc2ccc(N)cc2)cc1	4.5µM*	-19%	8%	?	?	?
COc1cc2c(cc1NC(=O)Nc1cccc(C)c1)oc1ccccc12	?	-4%	2%	3%	·	-5%
CC[C@@]1(C(=O)OC)N[C@H](CN(C)C(=O)Nc2ccc(OC)cc2)[C@@H]2C(=O)N(Cc3ccccc3)C(=O)[C@@H]21	4%	-6%	·	·	·	8%
C[C@H]1c2cccc(O)c2C(O)=C2C(=O)[C@]3(O)C(O)=C(C(N)=O)C(=O)[C@@H](N(C)C)C3[C@@H](O)C21 (stereo not given in full)	17%	·	·	3.7µM*	0.41µM*	-30%
COc1cc2[nH]c3c(N4CCN(c5ccc(Cl)cc5)CC4)ncnc3c2cc1OC	?	-7%	-42%	4.1µM*	?	-13%
C=C1SC(=Nc2c(C)cc(C)cc2C)N(C(=O)c2sc3ccccc3c2Cl)C12CCCCC2	-9%	-1%	-6%	?	1.7µM*	-7%
O=C(c1ccnc(Cl)c1)N1CCCC(N2CCN(c3ccccc3F)CC2)C1 (stereo not given)	?	10%	6%	-21%	80%	6%
CC(NC(=O)Cc1ccc(S(=O)(=O)N2CCOCC2)s1)c1ccc(Br)cc1 (stereo not given)	-6%	·	·	·	·	-5%[11.6 µM]
CCc1ccc(NC(=O)[C@@H](NC(=O)[C@@H]2Cc3ccccc3CN2)C(C)CC)cc1 (stereo not given in full)	-6%	-5%	14%	7.4µM*	?	10%
